Screening data (PubChem)
Compounds with a hit are over-represented: about 2.5% of the library has one in this group of screens.
Cruzain inh Det – cruzain (T. cruzi) inhibition with detergent; Potency, µM, without a hit: max response, negative = inhibition, usual class: inhibitors; 200,000 compounds, 0.43% hits; purified cruzain, Z-FR-AMC fluorescence, 0.01% Triton; AID 1478; P25779;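 also: plate controls were neutral wells for no effect and buffer without enzyme for full effect; nearly all actives have a fitted effect of over 40% in size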
Target sequence (P25779 123-467 limits assumed): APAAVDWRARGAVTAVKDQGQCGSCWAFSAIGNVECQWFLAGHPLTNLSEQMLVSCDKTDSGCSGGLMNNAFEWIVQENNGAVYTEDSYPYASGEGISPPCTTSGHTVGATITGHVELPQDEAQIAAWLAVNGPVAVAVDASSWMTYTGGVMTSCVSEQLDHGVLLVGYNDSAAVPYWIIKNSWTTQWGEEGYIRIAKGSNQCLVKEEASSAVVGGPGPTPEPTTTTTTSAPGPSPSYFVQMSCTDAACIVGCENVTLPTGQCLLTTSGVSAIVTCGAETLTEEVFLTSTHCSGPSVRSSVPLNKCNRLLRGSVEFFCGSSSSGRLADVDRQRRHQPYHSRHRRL
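Detergent-containing run (0.01% Triton X-100) in acetate buffer pH 5.5 with 5 mM DTT: enzyme at 1.5 nM final, 15 min compound preincubation at room temperature, then 2 uM Z-FR-AMC substrate. Activity taken as 60 s fluorescence increase at 360/450 nm.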
Cruzain inh noDet – cruzain (T. cruzi) inhibition without detergent; Potency, µM, inactives show max response, negative = inhibition, actives largely listed as inhibitors; AID 1476; purified cruzain, Z-FR-AMC fluorescence, no detergent; 200,000 compounds, 2.3% hits;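 also: plate controls were enzyme without inhibitor for no effect and buffer without enzyme for full effect; nearly all actives have a fitted effect of over 40% in size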
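Detergent-free condition (0.00005% Triton X-100) in acetate buffer pH 5.5 with DTT. 1.5 nM enzyme and compound were pre-mixed 15 min, then 2 uM Z-FR-AMC substrate added; reaction progress from fluorescence change between first and third reads (60 s).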
Papain inh – papain (Carica papaya) inhibition counter-screen | shares compounds with Cruzain inh Det | purified papain, Z-FR-AMC fluorescence cleavage | Potency, µM, inactives show max response, negative = inhibition, usual class: inhibitors | 410 compounds, 41% hits | AID 2161;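 also: 0% = no-compound wells and -100% = no-enzyme wells; nearly all actives have a fitted effect of over 35% in size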
* = called active by the depositor; ? = inconclusive; . = not tested or not shown. Calls follow the shape of the dose curve; as a rule, active = well fitted curve in the direction sought with a large enough effect; inconclusive = small, poorly fitted or top-dose-only effect, or another doubt; inactive = no such curve, though single readings can be large; an effect the other way counts as inactive or inconclusive. Potency is read from the fitted curve at half-maximal effect.

SMILES	Cruzain inh Det	Cruzain inh noDet	Papain inh
Cc1oc(=O)c(NC(=O)c2ccc(Cl)cc2)cc1C(=O)c1ccccc1	2.5µM*	2µM*	8%
Cc1cc(C)c2c(c1)-c1c(ssc1=S)C(C)(C)N2C(=O)CN1C(=O)c2ccccc2C1=O	-7%	?	.
Cn1c2ccccc2c2cnn(CC(=O)NCCCN3CCCCC3)c(=O)c21	-3%	-7%	.
CCc1nc2ccc(C(=O)NCc3ccccc3C)cc2nc1CC	-7%	-3%	.
CCOc1ccc(-c2nnc(SCC(=O)NCc3ccccc3)o2)cc1	-4%	-8%	.
COc1ccc(NC(C)C(=O)N/N=C/c2ccccc2OCc2cccc(Br)c2)cc1 (configuration not stated)	-5%	?	.
O=S(=O)(O)c1cc(S(=O)(=O)O)c2c(N=Nc3cccc4ccccc34)c(O)ccc2c1	3%	22%	.
COc1ccccc1NC(=O)CCC(=O)c1ccc(-c2ccccc2)cc1	-7%	-3%	.
CNc1oc(/C=C/c2cc(OC)c(OC)c(OC)c2)nc1C#N	28µM*	10µM*	8.9µM*
CN1C(=O)C(=Cc2ccccc2Oc2ccc(Cl)c(F)c2)C(=O)N(C)C1=O	-1%	7%	.
Cc1ccc(NC(=O)CN2C(=O)NC3(CCC(C)CC3)C2=O)c(Cl)c1 (configuration not stated)	3%	-14%	.
O=C(COC(=O)CNC(=O)c1ccccc1)Nc1cccc(Br)c1	?	-15%	.
Cc1c(/C=N/NC(=O)CNc2ccccc2)c2ccccn2c1C(=O)c1ccc(Cl)cc1	-4%	?	.
CCOc1ccccc1CNCc1c(C(=O)O)c(C)n(Cc2ccc(Cl)cc2)c1C	-3%	10%	.
CNc1oc(Cc2ccccc2)nc1S(=O)(=O)c1ccccc1	3.2µM*	3.2µM*	28µM*
O=C(O)CCC/C=C\C/C=C\C=C\[C@@H](O)C/C=C\CCCCCO	-1%	2%	.
COc1ccc(CCNC(=O)C2CCCN(S(=O)(=O)c3ccc4c(c3)oc(=O)n4C)C2)cc1OC (configuration not stated)	0%	-4%	.
COc1cc(C)ccc1OCCSc1nc2ccc(NC(=O)c3ccccc3F)cc2s1	0%	-3%	.
Cc1ccc(S(=O)(=O)NCC(c2ccco2)N2CCN(c3ccccc3F)CC2)cc1 (configuration not stated)	-3%	5%	.
CCOc1ccc(NC(=O)CCn2c(=O)c3cccn3c3cccnc32)cc1	-1%	-3%	.
COc1ccccc1OCCCn1c(CCNC(=O)C2CCCCC2)nc2ccccc21	.	.	28µM*
Cn1cnc(S(=O)(=O)N2CCC(C(=O)NCc3ccccc3Cl)CC2)c1	-4%	-4%	.
C=CC[C@](C)(Nc1ccc(OC)cc1)C(=O)OCC	2%	10%	.
CCOC(=O)c1ccc(N2CCN(c3ccccc3F)CC2)c(NC(=O)Nc2ccccc2)c1	-3%	?	.
CCN1CCc2c(sc(N)c2C#N)C1	-3%	-5%	.
SMILES	Cruzain inh Det	Cruzain inh noDet	Papain inh
CC(=O)Nc1ccc(NC(=O)C2CCCN2S(=O)(=O)c2ccc3c(c2)CCCC(=O)N3)cc1 (configuration not stated)	0%	-3%	.
CCc1ccc(-c2nc(CN3CCCC(C(=O)N4CCN(c5cc(Cl)ccc5C)CC4)C3)c(C)o2)cc1 (configuration not stated)	-1%	18%	.
CCCNC(=O)CN1C(=O)CSc2ccc(S(=O)(=O)N3CCC(C)CC3)cc21	-1%	6%	.
CC(C)(C)C(=O)N1CCN(c2nc3c(F)cccc3s2)CC1	1%	-8%	.
COc1ccc(-c2cc3nc(C)c(CCC(=O)NCCc4ccc(Cl)cc4)c(C)n3n2)c(OC)c1	3%	?	.
CCCNS(=O)(=O)c1ccc2nc(NC(=O)c3ccc(F)cc3)sc2c1	-2%	-7%	.
Cc1cc(NC(=O)Cc2cccs2)no1	-18%	-28%	-17%
CC/C=C1/N=C2C(=O)N(C)C(=O)N=C2N(C)N1	.	.	-13%
Cc1ccccc1CNC(=O)CCCn1c(=O)c2cccn2c2cccnc21	-5%	-5%	.
CN1CCN(C(CNC(=O)C(=O)Nc2ccc(Cl)cc2)c2cccnc2)CC1 (configuration not stated)	-13%	?	.
COc1ccc(Cl)cc1NC(=O)CSc1ccc(-c2sc(C)nc2C)nn1	-4%	-3%	.
O=c1oc2ccccc2cc1-c1csc(Cc2nc(-c3ccc(Br)cc3)cs2)n1	2%	3.2µM*	20%
Cc1ccc(OCCCn2c(CCNC(=O)C3CCCCC3)nc3ccccc32)cc1	.	.	25µM*
N#Cc1c(-c2ccccc2)cc(-c2ccco2)c(C#N)c1N	-3%	-22%	8%
CCn1cc2c(n1)-c1c(oc(C(=O)Nc3ccc(Br)cc3F)c1C)CC2	-3%	10%	.
COc1cccc(NC(=O)CSc2nc3ccc(NC(=O)c4ccco4)cc3s2)c1	-4%	-2%	.
Cc1ccc(C)c(CN2C(=O)c3ccccc3Sc3ccc(C(=O)NCc4cccs4)cc32)c1	0%	?	.
Cc1ccc(C(=O)N2CCN(c3ccc(NC(=O)CSc4ccc(Cl)cc4)cc3)CC2)cc1	-4%	6%	.
COc1cc(C(=O)COC(=O)CNC(=O)C2CCCCC2)cc(OC)c1OC	2.2µM*	2.5µM*	-28%
Cc1ccc2[nH]c(=O)c(NC(N)=S)nc2c1	1.8µM*	1.6µM*	1%
O=C(O)c1c(Sc2ccccc2)c2cc(Cl)ccc2n1Cc1ccc(Cl)cc1	28µM*	?	28µM*
O=C(NCCc1nc2ccccc2[nH]1)c1cc([N+](=O)[O-])cc([N+](=O)[O-])c1	3.5µM*	-4%	5%
Cc1nc(SCC(=O)Nc2ccc(Cl)cc2C(F)(F)F)[nH]c(=O)c1Cc1ccccc1	-1%	5%	.
Cc1ccc(C(=O)NCCn2c(N)c(C#N)c3nc4ccccc4nc32)cc1	-7%	?	28µM*
O=C(O)c1ccccc1C(=O)N1CCN(c2cccc(Cl)c2)CC1	-4%	-20%	.
SMILES	Cruzain inh Det	Cruzain inh noDet	Papain inh
Cc1cccc(N2CCN(C(=O)C3CCN(C(=O)c4cc5sccc5n4C)CC3)CC2C)c1 (configuration not stated)	-7%	?	.
CCc1ccc2[nH]c(=O)c(CN(Cc3cccs3)Cc3nnnn3Cc3ccccc3)cc2c1	.	.	-16%
CCc1ccc2[nH]c(=O)c(CN(Cc3ccccc3)Cc3nnnn3C(C)(C)C)cc2c1	.	.	-26%
Cc1cc(=O)oc2c(CN3CCN(C)CC3)c(O)c(Cl)cc12	-22%	?	.
O=CN1CCN(C[C@H](O)CN2CCCCC2)CC1	3%	9%	.
Cc1cc(C)cc(-n2c(C)cc(/C=N/NC(=O)c3cccc([N+](=O)[O-])c3C)c2C)c1	-4%	?	.
COc1ccc(C(=O)c2oc3ccccc3c2NC(=O)c2cc(=O)c3ccc(C)cc3o2)cc1Cl	0%	7%	.
O=C1/C(=C\c2ccccc2)CCc2c1[nH]c1ccccc21	-1%	?	.
CCOCCc1nnc(NC(=O)C(=O)c2cc(C)n(-c3cccc(Cl)c3)c2C)s1	-6%	1%	.
CCOC(=O)c1c(-c2ccccc2)oc2ccc(N(C(C)=O)S(=O)(=O)c3ccc(CC)cc3)cc12	-3%	-17%	.
CCOc1ccc(CN2C(=O)c3ccccc3Sc3ccc(C(=O)NCc4ccc(C)cc4)cc32)cc1	-1%	10µM*	8%
CC1(C)Cn2c(nnc2-c2ccccc2)S1	8%	7%	.
O=C(NCc1ccccc1Cl)c1ccc(Nc2nc3ccccc3n3nnnc23)cc1	-3%	3%	.
Clc1ccc2[nH]c3c(NCCCN4CCOCC4)ncnc3c2c1	16µM*	13µM*	4%
Cc1cc2c(C)cc(=O)oc2c2c1NCCC2	25µM*	-11%	16µM*
